Measured values as given in PubChem BioAssay (NCI).
This is part of a sample that, as a whole, favours compounds with a hit. Of some 79,000 tested, about 15% had one in any assay. No stated cut-off is given here; in the data, active means growth inhibition above about 70%; inactive means the rest.

Key:
[1] = NCI Yeast Anticancer Drug Screen. Data for the rad50 strain (AID 155);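 further: 0% = growth of vehicle-only cultures of the same strain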; conditions: S. cerevisiae rad50 strain growth inhibition; at 50.0 µM; active compounds read high
Outline: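 Vehicle-treated cultures provide the reference for the growth inhibition reported for compound-exposed, repair-deficient yeast.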

[2] = NCI Yeast Anticancer Drug Screen. Data for the mec2-1 strain (AID 157); conditions: S. cerevisiae mec2-1 strain, at 50.0 µM, active compounds read high
Outline: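 Using mec2-1 yeast: add compound, measure growth, express inhibition versus vehicle-treated cultures.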

[3] = NCI Yeast Anticancer Drug Screen. Data for the sgs1 mgt1 strain (AID 161);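 further: 0% = growth of cultures given vehicle only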; conditions: S. cerevisiae sgs1 mgt1 strain, at 50.0 µM, active compounds read high
Outline: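 Percent growth inhibition was derived by comparing compound-exposed mutant yeast with vehicle-exposed cultures. The strain carries alterations in DNA damage repair.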

[4] = NCI Yeast Anticancer Drug Screen. Data for the cln2 rad14 strain (AID 165);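 further: 0% = growth equal to vehicle treated cultures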; conditions: S. cerevisiae cln2 rad14 strain, at 50.0 µM, active compounds read high
Outline: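 Yeast strain cln2 rad14, bearing defects in cell cycle control and DNA repair, serves as the test system; values reflect growth inhibition compared with vehicle.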

[5] = NCI Yeast Anticancer Drug Screen. Data for the bub3 strain (AID 167); conditions: S. cerevisiae bub3 mutant strain, at 50.0 µM, active compounds read high
Outline: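 Mutant yeast screening strain plus compound; vehicle-treated cultures serve as the 0% inhibition reference.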

[6] = NCI Yeast Anticancer Drug Screen. Data for the mlh1 rad18 strain (AID 175); conditions: S. cerevisiae mlh1 rad18 strain growth inhibition; at 50.0 µM; active compounds read high
Outline: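 Steps: expose repair-defective yeast to compound; measure growth; express inhibition against vehicle-treated controls.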

Measured: growth inhibition

O=CC1CCCc2ccccc21 (configuration not stated)
inactive: [1] 17.1% | [2] -20.5% | [3] -0.7% | [4] -5.7% | [5] 3.9% | [6] 5.6%

Cc1cccc(C(C)(C)C)c1NC(=O)CC1C(=O)Nc2ccccc2S1(=O)=O (configuration not stated)
inactive: [1] 4.85% | [2] 1.8% | [3] -4.4% | [4] 8.95% | [5] 9.5% | [6] 23.9%

Cc1ccc2[nH]c(=O)cc(C(F)(F)F)c2c1
inactive: [1] 13.2% | [2] 6.35% | [3] 5.4% | [4] -2.1% | [5] -15.2% | [6] 21.7%

CCOC(=O)/C=C/n1c2ccccc2c(=O)c2cc(OC)ccc21
inactive: [1] -3.25% | [2] -13.6% | [3] -18.8% | [4] 3.6% | [5] -8.95% | [6] -2.4%

CC(Oc1ccccc1)C(O)(c1ccc(N(C)C)cc1)c1ccc(N(C)C)cc1 (configuration not stated)
inactive: [1] 3.3% | [2] -5.9% | [3] 9.3% | [4] 8.15% | [5] 1.4% | [6] 11.9%

CNC(=O)c1ccccc1Cl
inactive: [1] -0.55% | [2] 6.9% | [3] 10.8% | [4] 4.65% | [5] 3.9% | [6] 19.2%

Cc1ccc(C)c(NC(=O)CCC(=O)CC(=O)C(C)(C)C)c1
inactive: [1] -3.25% | [2] 8.35% | [3] 5.3% | [4] 15.5% | [5] -6.4% | [6] 12.7%

CCOC(OC(C)=O)[C@@H]1C=C[C@H](C)N(c2ccc([N+](=O)[O-])cc2)O1 (some centres not stated)
inactive: [1] 25.4% | [2] 13.9% | [3] 39.5% | [4] 18.1% | [5] 42.6% | [6] 32.8%

CCCCCCSc1nc2c([nH]1)c(=O)n(C)c(=S)n2C
inactive: [1] 2.5% | [2] -3.1% | [3] 1.35% | [4] 1.5% | [5] 13.9% | [6] 19.1%

O=C1CC(=C=Nc2ccccc2)C(=O)N1c1ccccc1
inactive: [1] 3.6% | [2] 3.85% | [3] 1.7% | [4] -33.5% | [5] -2.2% | [6] 19.8%

CC(C)c1ccc(/C=C2\CCC/C(=C\c3ccc(C(C)C)cc3)C2=O)cc1
inactive: [1] -6.7% | [2] -17.1% | [3] 9.5% | [4] -12.2% | [5] -20.4% | [6] -3.5%

CS/C(=N/S(=O)(=O)c1ccccc1)NNC(=S)Nc1ccc(C(C)C)cc1
inactive: [1] 14% | [2] -12.6% | [3] 27.2% | [4] 22.6% | [5] 28.3% | [6] 25.9%

CCc1ccc(NC(C)=O)cc1C
inactive: [1] -9.5% | [2] 11.7% | [3] -0.95% | [4] 27% | [5] -1.15% | [6] -9.9%

N#CC(=C1C=CC(=NO)C=C1)c1ccc(Cl)cc1
inactive: [1] -0.05% | [2] 2.5% | [3] 8.3% | [4] -124% | [5] 20.9% | [6] 1.9%

O=C1Nc2cc(F)ccc2C1=O
inactive: [1] 15.5% | [2] 15.1% | [3] 7.95% | [4] 10.7% | [5] 19.6% | [6] 19.4%

CCC/C=N/Nc1ccc([N+](=O)[O-])cc1[N+](=O)[O-]
inactive: [1] -11.3% | [2] -9.95% | [3] 0.3% | [4] -12.5% | [5] 0.9% | [6] -16.1%

O=C(O)CS(=O)(=O)Cc1ccc(Cl)cc1Cl
inactive: [1] 15.6% | [2] 20.4% | [3] 24% | [4] 12.8% | [5] 25.1% | [6] 18.6%

COc1ccc(C2=C(OC(=O)N(C)C)c3cccn3-c3cc(Cl)ccc3S2)cc1
inactive: [1] -7.3% | [2] 2% | [3] 1.7% | [4] -1.85% | [5] -0.1% | [6] -5.95%

CN(CC1=C(O)C(=O)C(CN(C)Cc2c(O)ccc3ccccc23)=C(O)C1=O)Cc1c(O)ccc2ccccc12
inactive: [1] 30.7% | [2] 4.85% | [3] 34.1% | [4] -1.25% | [5] 5.3% | [6] 28.9%

CC1(c2ccc(Cl)s2)NC(=O)NC1=O (configuration not stated)
inactive: [1] -1% | [2] -4.65% | [3] -6.45% | [4] -45.8% | [5] 1.9% | [6] -13.5%

COc1ccc(C2=C/C(=C/c3ccc(N(CCC#N)CCC#N)cc3)C(=O)O2)cc1
inactive: [1] -75.2% | [2] -6.2% | [3] -16.4% | [4] -18.2% | [5] -3.05% | [6] -22.8%

COC(=O)/C=C1/OC(c2ccc(C)cc2C)=CC1=O
inactive: [1] 47.8% | [2] 50.7% | [3] 42.5% | [4] 0.8% | [5] 26.6% | [6] 57.1%

N#C/C(=C\c1c(Cl)cccc1Cl)c1nc(-c2ccc(Cl)cc2)cs1
inactive: [1] -32.4% | [2] -40.6% | [3] -25.5% | [4] -23.6% | [5] -17.4% | [6] -32.9%

CS(=O)(=O)OCCOc1ccccc1
inactive: [1] 1.15% | [2] -0.45% | [3] 0.95% | [4] -32% | [5] 9.15% | [6] 8.05%

Nc1nc2ccc3ccccc3c2c(=O)[nH]1
inactive: [1] -4.35% | [2] 2.35% | [3] -1.55% | [4] -10.1% | [5] -15.6% | [6] 12.7%

CC12C=C[C@]3(CC[C@@H]4[C@@](C)(CO)CCC[C@]4(C)C3CC1)C2 (some centres not stated)
inactive: [1] 13.4% | [2] -2.7% | [3] 12.9% | [4] 8.25% | [5] 15.3% | [6] 7.6%

CN(C)C1CCC(C=C(C2CCC(CC(=O)O)CC2)C2CCC(CC(=O)O)CC2)CC1 (configuration not stated)
inactive: [1] -2.95% | [2] -21.5% | [3] 9.6% | [4] 13.6% | [5] 1.05% | [6] 6.3%

C[N+]1(C)CCN(S(=O)(=O)c2ccccc2)c2ccccc21
inactive: [1] -10.1% | [2] -13.4% | [3] -4.35% | [4] -7.95% | [5] -19.6% | [6] -18.4%

c1ccc(-c2c(-c3ccc4c(c3)CCCC4)c(-c3ccccc3)c3c(c2-c2ccccc2)-c2cccc4cccc-3c24)cc1
inactive: [1] -4.15% | [2] 2.8% | [3] -2.45% | [4] 13.3% | [5] -2.9% | [6] 2.75%

OCCCc1nc2ccccc2[nH]1
inactive: [1] -10.3% | [2] -21.8% | [3] -15.1% | [4] 8.85% | [5] -17.7% | [6] 11.1%

CCOC(=O)[C@H]1Nc2c(cccc2[N+](=O)[O-])[C@H]2OCC[C@@H]12
inactive: [1] -12.8% | [2] -22.3% | [3] -0.45% | [4] 11.4% | [5] -22.6% | [6] -26.9%

Cc1cc(C(F)(F)F)cc(-n2nc(NS(=O)(=O)c3cc(C)c(Cl)cc3S)nc2N)n1
inactive: [1] 13.1% | [2] 10.1% | [3] 15.4% | [4] -2.9% | [5] 4.5% | [6] 33.5%

COCCO[Si](OCCOC)(OCCOC)OCCOC
inactive: [1] 4.3% | [2] -10.2% | [3] -1.25% | [4] 11.9% | [5] 7.4% | [6] 10.2%

CC(CO)CCC(=O)C(C)C1CC2(C)CCC3C(CCC4CC(O)CCC43C)C2C12SCCS2 (configuration not stated)
inactive: [1] 0.6% | [2] 19.5% | [3] -7.8% | [4] 17.1% | [5] 36.6% | [6] -0.25%

CC(C)(C)c1cc(CCCCCCCC2(CCCCCCCc3cc(C(C)(C)C)cc(C(C)(C)C)c3)OC(COCCOCCCCCC#N)C(COCCOCCCCCC#N)O2)cc(C(C)(C)C)c1 (configuration not stated)
inactive: [1] 24.6% | [2] -6.5% | [3] -1.5% | [4] -18% | [5] 0% | [6] 9.6%

CN(C)Cc1ccccc1C(=C(c1ccccc1)c1ccccc1)c1ccccc1
inactive: [1] -15.1% | [2] -4.65% | [3] -8% | [4] -23.6% | [5] -0.8% | [6] -10.9%

O=C(c1ccccc1)C1C=CC=CN1Cc1ccccc1S(=O)(=O)O (configuration not stated)
inactive: [1] 13.5% | [2] 0.6% | [3] -3.95% | [4] 3% | [5] 1.75% | [6] -19.2%

Cc1c([N+](=O)[O-])cc(C(C)C)c(O)c1[N+](=O)[O-]
inactive: [1] 14.8% | [2] 25.3% | [3] 27.9% | [4] -6% | [5] -9.5% | [6] 66.2%

Cn1c(=O)c2c(ncn2CN2CCN(Cn3cnc4c3c(=O)n(C)c(=O)n4C)CC2)n(C)c1=O
inactive: [1] 2.75% | [2] 28.2% | [3] -7.45% | [4] 16.1% | [5] -63.9% | [6] -30%

Cc1nc(Nc2ccc(Cl)c(Cl)c2)sc1C(=O)/C=C/c1ccc2c(c1)OCO2
inactive: [1] 39.5% | [2] 23.1% | [3] 13.6% | [4] -2.2% | [5] -7.75% | [6] 38.3%

COc1ccccc1NC(=O)C(C#N)=C(SC)SC
inactive: [1] 2.05% | [2] -14.2% | [3] 0.1% | [4] 18.6% | [5] -22.4% | [6] -13.7%

Cc1cc(C)c2c(=O)cc(-c3cccc(F)c3)[nH]c2n1
inactive: [1] 1.35% | [2] -0.65% | [3] -28.2% | [4] 3.8% | [5] -1.3% | [6] -26.1%
